Results published in PubChem BioAssay AID1159580 (chemical genetic matrix, 2015).
About 2,000 (36%) of roughly 5,500 compounds were called active. Inconclusive results (about 18%) are left out. The list shows a part of the results. Unmarked numbers belong to inactive results. Cut-off read from the data, not from the text of the source: active = normalized growth mostly below about 0.91 (no sharp cut-off); inconclusive = no clear call, values can overlap the other calls; inactive = mostly above about 0.92.

Assay: chemical genetic growth profiling, strain panel (AID 1159580);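 note: tested at 20 µM; growth read once vehicle control cultures reached saturation at 30 °C; 1 = growth at the plate median or of vehicle wells; lower values mean less growth of the strain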
Conditions: growth OD
[1] = S. cerevisiae deletion strains, locus YAL013W, strain DEP1, hits give low values
[2] = S. cerevisiae deletion strains, locus YBR229C, strain ROT2, hits give low values
[3] = S. cerevisiae deletion strains, locus YDL101C, strain DUN1, hits give low values
[4] = S. cerevisiae deletion strains, locus YDR150W, strain NUM1, hits give low values
[5] = S. cerevisiae deletion strains, locus YEL061C, strain CIN8, hits give low values
[6] = S. cerevisiae deletion strains, locus YGR078C, strain PAC10, hits give low values
[7] = S. cerevisiae deletion strains, locus YHR030C, strain SLT2, hits give low values
[8] = S. cerevisiae deletion strains, locus YHR087W, strain rtc3, hits give low values
[9] = S. cerevisiae deletion strains, locus YJR043C, strain POL32, hits give low values
[10] = S. cerevisiae deletion strains, locus YJR075W, strain HOC1, hits give low values
[11] = S. cerevisiae deletion strains, locus YKL190W, strain CNB1, hits give low values
[12] = S. cerevisiae deletion strains, locus YLR039C, strain RIC1, hits give low values
[13] = S. cerevisiae deletion strains, locus YLR058C, strain SHM2 (second series), hits give low values
[14] = S. cerevisiae deletion strains, locus YLR085C, strain ARP6, hits give low values
[15] = S. cerevisiae deletion strains, locus YLR262C, strain YPT6, hits give low values
[16] = S. cerevisiae deletion strains, locus YML094W, strain GIM5, hits give low values
[17] = S. cerevisiae deletion strains, locus YMR219W, strain ESC1, hits give low values
[18] = S. cerevisiae deletion strains, locus YMR263W, strain SAP30, hits give low values
[19] = S. cerevisiae deletion strains, locus YNL153C, strain GIM3, hits give low values
[20] = S. cerevisiae deletion strains, locus YNL298W, strain CLA4 (second series), hits give low values
[21] = S. cerevisiae deletion strains, locus YNL322C, strain KRE1, hits give low values
[22] = S. cerevisiae deletion strains, locus YNR030W, strain Alg12, hits give low values
[23] = S. cerevisiae deletion strains, locus YOL006C, strain TOP1, hits give low values
[24] = S. cerevisiae deletion strains, locus YPL055C, strain LGE1, hits give low values
[25] = S. cerevisiae deletion strains, locus YPL241C, strain CIN2, hits give low values
[26] = S. cerevisiae deletion strains, locus YPR135W, strain CTF4, hits give low values

FC(F)(F)c1ccnc(-n2ccc(-c3cccs3)n2)n1
normalized growth [1]: 0.94
normalized growth [2]: 0.964
normalized growth (S. cerevisiae deletion strains, locus YCL061C, strain MRC1, hits give low values): 0.926
normalized growth [3]: 0.916
normalized growth [4]: 0.987
normalized growth [5]: 0.946
normalized growth [6]: 0.973
normalized growth (S. cerevisiae deletion strains, locus YGR229C, strain SMI1, hits give low values): 0.972
normalized growth [7]: 0.457 (active)
normalized growth [8]: 1.01
normalized growth [9]: 0.963
normalized growth [10]: 0.964
normalized growth [11]: 0.952
normalized growth [12]: 0.733 (active)
normalized growth [13]: 0.982
normalized growth [14]: 0.528 (active)
normalized growth [15]: 0.795 (active)
normalized growth [16]: 0.887
normalized growth [17]: 0.995
normalized growth [18]: 0.955
normalized growth (S. cerevisiae deletion strains, locus YNL128W, strain TEP1, hits give low values): 0.953
normalized growth [19]: 0.955
normalized growth [20]: 0.815 (active)
normalized growth [21]: 0.994
normalized growth [22]: 0.891
normalized growth [23]: 0.64 (active)
normalized growth [24]: 0.881
normalized growth [25]: 0.9
normalized growth [26]: 0.535 (active)

O=[N+]([O-])c1cc(C(F)(F)F)ccc1-n1ccc(-c2cccs2)n1
normalized growth (S. cerevisiae deletion strains, locus YAR019C, strain CDC15, hits give low values): 0.953
normalized growth (S. cerevisiae deletion strains, locus YBL105C, strain PKC1, hits give low values): 0.952
normalized growth (S. cerevisiae deletion strains, locus YBR135W, strain CKS1, hits give low values): 0.948
normalized growth (S. cerevisiae deletion strains, locus YBR136W, strain MEC1, hits give low values): 0.954
normalized growth (S. cerevisiae deletion strains, locus YBR160W, strain CDC28, hits give low values): 0.956
normalized growth (S. cerevisiae deletion strains, locus YDL017W, strain CDC7, hits give low values): 0.955
normalized growth (S. cerevisiae deletion strains, locus YDL028C, strain MPS1, hits give low values): 0.958
normalized growth [3]: 0.959
normalized growth (S. cerevisiae deletion strains, locus YDL108W, strain KIN28, hits give low values): 0.951
normalized growth (S. cerevisiae deletion strains, locus YDL132W, strain cdc53, hits give low values): 0.96
normalized growth (S. cerevisiae deletion strains, locus YDL214C, strain PRR2, hits give low values): 0.88
normalized growth (S. cerevisiae deletion strains, locus YDR052C, strain DBF4, hits give low values): 0.951
normalized growth (S. cerevisiae deletion strains, locus YDR054C, strain cdc34, hits give low values): 0.95
normalized growth (S. cerevisiae deletion strains, locus YDR226W, strain ADK1, hits give low values): 0.952
normalized growth (S. cerevisiae deletion strains, locus YDR477W, strain SNF1, hits give low values): 0.879
normalized growth (S. cerevisiae deletion strains, locus YER123W, strain YCK3, hits give low values): 0.846
normalized growth (S. cerevisiae deletion strains, locus YER133W, strain GLC7, hits give low values): 0.846
normalized growth (S. cerevisiae deletion strains, locus YFL009W, strain cdc4, hits give low values): 0.952
normalized growth (S. cerevisiae deletion strains, locus YFL029C, strain CAK1, hits give low values): 0.952
normalized growth (S. cerevisiae deletion strains, locus YFR003C, strain YPI1, hits give low values): 0.951
normalized growth (S. cerevisiae deletion strains, locus YFR019W, strain FAB1, hits give low values): 0.945
normalized growth (S. cerevisiae deletion strains, locus YFR028C, strain CDC14, hits give low values): 0.952
normalized growth (S. cerevisiae deletion strains, locus YGR040W, strain KSS1, hits give low values): 0.882
normalized growth (S. cerevisiae deletion strains, locus YGR052W, strain FMP48, hits give low values): 0.933
normalized growth (S. cerevisiae deletion strains, locus YGR092W, strain DBF2, hits give low values): 0.754
normalized growth [7]: 0.76 (active)
normalized growth (S. cerevisiae deletion strains, locus YHR079C, strain IRE1, hits give low values): 0.87
normalized growth (S. cerevisiae deletion strains, locus YHR082C, strain KSP1, hits give low values): 0.968
normalized growth (S. cerevisiae deletion strains, locus YHR205W, strain SCH9, hits give low values): 0.913
normalized growth (S. cerevisiae deletion strains, locus YIL147C, strain SLN1, hits give low values): 0.957
normalized growth (S. cerevisiae deletion strains, locus YJL095W, strain BCK1, hits give low values): 0.863
normalized growth (S. cerevisiae deletion strains, locus YJL128C, strain PBS2, hits give low values): 0.897
normalized growth (S. cerevisiae deletion strains, locus YJL157C, strain FAR1, hits give low values): 0.84
normalized growth (S. cerevisiae deletion strains, locus YJR016C, strain ILV3, hits give low values): 0.958
normalized growth (S. cerevisiae deletion strains, locus YJR066W, strain TOR1 (second series), hits give low values): 0.839
normalized growth (S. cerevisiae deletion strains, locus YJR066W, strain TOR1, hits give low values): 0.889
normalized growth (S. cerevisiae deletion strains, locus YKL048C, strain ELM1, hits give low values): 0.914
normalized growth (S. cerevisiae deletion strains, locus YKL067W, strain YNK1, hits give low values): 0.88
normalized growth (S. cerevisiae deletion strains, locus YKL101W, strain HSL1, hits give low values): 0.875
normalized growth (S. cerevisiae deletion strains, locus YKL193C, strain SDS22, hits give low values): 0.957
normalized growth (S. cerevisiae deletion strains, locus YKL203C, strain TOR2, hits give low values): 0.919
normalized growth (S. cerevisiae deletion strains, locus YLR113W, strain HOG1, hits give low values): 0.789 (active)
normalized growth (S. cerevisiae deletion strains, locus YLR133W, strain CKI1, hits give low values): 0.88
normalized growth (S. cerevisiae deletion strains, locus YLR403W, strain SFP1, hits give low values): 0.804
normalized growth (S. cerevisiae deletion strains, locus YML070W, strain DAK1, hits give low values): 0.87
normalized growth (S. cerevisiae deletion strains, locus YMR001C, strain CDC5, hits give low values): 0.947
normalized growth (S. cerevisiae deletion strains, locus YMR205C, strain PFK2 (second series), hits give low values): 0.896
normalized growth (S. cerevisiae deletion strains, locus YMR277W, strain FCP1, hits give low values): 0.958
normalized growth (S. cerevisiae deletion strains, locus YNL006W, strain LST8, hits give low values): 0.956
normalized growth (S. cerevisiae deletion strains, locus YNL020C, strain ARK1, hits give low values): 0.861
normalized growth (S. cerevisiae deletion strains, locus YNL161W, strain CBK1, hits give low values): 0.949
normalized growth (S. cerevisiae deletion strains, locus YNL183C, strain NPR1, hits give low values): 0.92
normalized growth (S. cerevisiae deletion strains, locus YNL207W, strain RIO2, hits give low values): 0.947
normalized growth (S. cerevisiae deletion strains, locus YNL222W, strain SSU72, hits give low values): 0.965
normalized growth (S. cerevisiae deletion strains, locus YNL307C, strain MCK1 (second series), hits give low values): 0.862
normalized growth (S. cerevisiae deletion strains, locus YOL078W, strain AVO1, hits give low values): 0.952
normalized growth (S. cerevisiae deletion strains, locus YOL136C, strain PFK27, hits give low values): 0.883
normalized growth (S. cerevisiae deletion strains, locus YOR061W, strain CKA2, hits give low values): 0.827
normalized growth (S. cerevisiae deletion strains, locus YOR119C, strain RIO1, hits give low values): 0.932
normalized growth (S. cerevisiae deletion strains, locus YOR231W, strain MKK1, hits give low values): 0.886
normalized growth (S. cerevisiae deletion strains, locus YOR329C, strain SCD5, hits give low values): 0.947
normalized growth (S. cerevisiae deletion strains, locus YPL031C, strain PHO85, hits give low values): 0.872
normalized growth (S. cerevisiae deletion strains, locus YPL153C, strain RAD53, hits give low values): 0.92
normalized growth (S. cerevisiae deletion strains, locus YPL204W, strain HRR25, hits give low values): 0.885
normalized growth (S. cerevisiae deletion strains, locus YPL209C, strain IPL1, hits give low values): 0.959
normalized growth (S. cerevisiae deletion strains, locus YPL256C, strain CLN2, hits give low values): 0.864
normalized growth (S. cerevisiae deletion strains, locus YPR025C, strain CCL1, hits give low values): 0.95
normalized growth (S. cerevisiae deletion strains, locus YPR106W, strain ISR1, hits give low values): 0.954
normalized growth (S. cerevisiae deletion strains, locus YPR111W, strain DBF20, hits give low values): 0.936
normalized growth (S. cerevisiae deletion strains, strain NNK1, hits give low values): 0.926
normalized growth (S. cerevisiae deletion strains, strain TSCII, hits give low values): 0.955

Nc1cc(-c2ccc(Cl)cc2)nc(N)n1
normalized growth [1]: 0.997
normalized growth [2]: 0.991
normalized growth [3]: 0.995
normalized growth (S. cerevisiae deletion strains, locus YDL134C, strain PPH21, hits give low values): 0.959
normalized growth [4]: 1.02
normalized growth [5]: 0.995
normalized growth [6]: 0.999
normalized growth [7]: 0.963
normalized growth [8]: 0.993
normalized growth (S. cerevisiae deletion strains, locus YJL187C, strain SWE1, hits give low values): 1
normalized growth [9]: 0.982
normalized growth [10]: 0.972
normalized growth [11]: 0.965
normalized growth [12]: 0.914
normalized growth [13]: 0.993
normalized growth [14]: 1.02
normalized growth [15]: 0.85
normalized growth [16]: 1.03
normalized growth [17]: 0.991
normalized growth [18]: 0.996
normalized growth [19]: 0.992
normalized growth [20]: 0.992
normalized growth [21]: 0.99
normalized growth [22]: 1
normalized growth [23]: 0.944
normalized growth [24]: 1.02
normalized growth [25]: 0.995
normalized growth [26]: 0.939
normalized growth (S. cerevisiae strains, strain wild type, hits give low values): 0.966
